Assay results from PubChem BioAssay.
Activity calls are given as the source filed them.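 Rule for the calls, unless noted: active = inhibition of the reporter signal at or above 50%; inactive = inhibition below 50%.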

Assays:
[1] = inhibitors of TNFa-induced NFkB p65 translocation, primary screen, imaging, HUVEC, MLSMR starter and 10KST1 sets (AID 438;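 active = inhibition above 20% together with a positive visual image hit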;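 note: compound added about 3h40 before a 20 min TNFalpha stimulation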;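 for inhibition: signal is the nuclear over cytoplasmic p65 intensity ratio per well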); conditions: HUVEC TNFa-induced p65 nuclear translocation; cell count: measured here: nuclei count (cytotoxicity indicator), at 2.08 µM; inhibition: at 2 µM, stronger effect = higher value, 0% TNFa-plus-vehicle, 100% no-TNFa wells
[2] = inhibitors of mutant huntingtin aggregation, primary screen, imaging, exon1htt(103Q)mCFP cells, high-content imaging (AID 483;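 active = visual image review flags a hit and inhibition of aggregation exceeds 20%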;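 note: compound exposure lasted 3 days before fixation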;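 for nuclei count: percent of the per-plate median nuclei count of sample wells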); conditions: exon1htt(103Q)mCFP cell line, aggregate imaging, at 2 µM; inhibition of aggregation: stronger effect = higher value; nuclei count: measured here: cell count, toxicity
[3] = inhibitors of E-selectin induction by TNFa, primary screen, imaging, HUVEC, immunofluorescence, MLSMR starter and 10KST1 sets (AID 487;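 active = visually confirmed hit in the image check and inhibition above 20%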;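 for inhibition: signal is fraction of cell area covered by stained E-selectin grains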;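 for nuclei count: 100% = median nuclei count of all wells on the same plate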); conditions: HUVEC TNFalpha-induced E-selectin immunofluorescence imaging, at 2 µM; inhibition: stronger effect = higher value; nuclei count: measured here: cell number, toxicity
[4] = biological target: Voltage-gated potassium channel subunit beta-2 (Rattus norvegicus) (UniProt P62483); test: KvBeta enzyme negative modulators, primary screen, biochemical, NADPH fluorescence (AID 622;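 active = fluorescence slope higher than the sample average by over 3 SD, cut at about -0.22 in these data, passing the limit was not always enough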;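 note: slope of raw intensity against log time taken from 70 to 1610 s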); conditions: recombinant KvBeta, 4-cyanobenzaldehyde reduction, at 10 µM, stronger effect = higher value
[5] = biological target: Voltage-gated potassium channel subunit beta-2 (Rattus norvegicus) (UniProt P62483); test: KvBeta positive modulators, primary screen, biochemical, NADPH fluorescence (AID 623;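 active = NADPH fluorescence slope more negative than the mean of all samples by about 3 SD, 99.7% confidence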;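 note: fluorescence intensity change per second fitted from 20 to 320 s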); conditions: Recombinant KvBeta, NADPH fluorescence decrease slope, 10 min; at 10 µM; stronger effect = lower value
[6] = biological target: Alpha-2C adrenergic receptor (Homo sapiens) (UniProt P18825); test: modulators of alpha2C/GIRK thallium flux, primary screen, cell-based, HEK293 alpha2C/GIRK1/2 (AID 624;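 active = fluorescence slope after compound addition differing from the mean of all screened samples at 99.7% confidence, in either direction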;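 note: slope of fluorescence ratio to pre-addition baseline per second over 15 to 24 s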); conditions: thallium flux BTC fluorescence, at 10 µM, actives lie on both sides
[7] = inhibitors of Sendai virus-induced IRF3 signaling, primary screen, TLR/RLR signaling modifier project, cell-based, Sendai virus stimulus, luciferase, 10K MLSCN set (AID 602276;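 active = inhibition at or above 50% at 10 µM; inactive = inhibition below 50%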;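 note: firefly luciferase from ISG56 promoter only with Renilla not read in this screen; 0% = Sendai virus plus DMSO and 100% = medium plus DMSO without virus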); conditions: HEK293 RL24 IRF3 luciferase reporter, at 10 µM, stronger effect = higher value
[8] = inhibitors of poly I:C-induced TLR3 signaling, primary screen, cell-based, poly I:C stimulus, luciferase, 10K MLSCN set (AID 602277); conditions: HEK293-TLR3 RL24 IRF3 luciferase reporter, at 10 µM, stronger effect = higher value

Sequence of Alpha-2C adrenergic receptor (Homo sapiens) (P18825 whole entry, looked up): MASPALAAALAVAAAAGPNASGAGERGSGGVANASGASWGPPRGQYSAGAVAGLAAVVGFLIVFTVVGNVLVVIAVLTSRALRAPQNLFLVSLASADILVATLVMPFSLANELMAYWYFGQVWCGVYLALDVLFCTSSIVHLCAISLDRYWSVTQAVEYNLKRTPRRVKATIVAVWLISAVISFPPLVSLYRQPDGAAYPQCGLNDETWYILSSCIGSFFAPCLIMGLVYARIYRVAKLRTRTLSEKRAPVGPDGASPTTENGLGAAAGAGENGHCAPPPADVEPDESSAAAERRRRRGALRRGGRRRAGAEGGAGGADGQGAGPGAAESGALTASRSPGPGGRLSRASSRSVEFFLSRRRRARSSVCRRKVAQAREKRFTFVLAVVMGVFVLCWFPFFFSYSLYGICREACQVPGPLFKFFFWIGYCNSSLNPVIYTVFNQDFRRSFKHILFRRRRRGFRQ
Sequence of Voltage-gated potassium channel subunit beta-2 (Rattus norvegicus) (P62483 whole entry, looked up): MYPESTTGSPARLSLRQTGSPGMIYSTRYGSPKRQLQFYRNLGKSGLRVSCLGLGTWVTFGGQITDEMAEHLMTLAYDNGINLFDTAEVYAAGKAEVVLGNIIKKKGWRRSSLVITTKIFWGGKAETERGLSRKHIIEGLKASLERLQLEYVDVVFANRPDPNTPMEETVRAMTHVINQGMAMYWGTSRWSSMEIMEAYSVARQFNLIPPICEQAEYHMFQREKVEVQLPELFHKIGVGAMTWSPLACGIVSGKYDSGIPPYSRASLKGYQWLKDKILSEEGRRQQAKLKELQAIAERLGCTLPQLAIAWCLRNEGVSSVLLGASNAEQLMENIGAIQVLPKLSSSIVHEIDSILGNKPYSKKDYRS

SMILES | cell count [1] | inhibition [1] | inhibition of aggregation [2] | nuclei count [2] [%] | inhibition [3] | nuclei count [3] [%] | fluorescence slope [4] | NADPH fluorescence slope [5] | slope [6] | inhibition [7] | inhibition [8]
COc1cc(C(=O)OC(C)CN2CCCC2)cc(OC)c1OC (stereo not drawn) | 286 | 2.9% (inactive) | -4.1% (inactive) | 101 | 30.9% (inactive) | 101 | -0.324 (inactive) | -5.1e-05 (inactive) | 0.00369 (inactive) | 5.11% (inactive) | 11.1% (inactive)
Cn1c(=O)[nH]c(=O)c2c1nc(NC1CCCCC1)n2CC(=O)NC1CCCCC1 | 751 | -14.7% (inactive) | 12.1% (inactive) | 90.9 | 10.2% (inactive) | 105 | -0.4 (inactive) | 8.4e-06 (inactive) | 0.00653 (inactive) | 18.1% (inactive) | 21.1% (inactive)
COc1ccc(NC(=O)CC2Sc3ncnn3C2=O)cc1 (stereo not drawn) | 632 | -5% (inactive) | -9.2% (inactive) | 128 | -65.3% (inactive) | 126 | -0.567 (inactive) | -4e-05 (inactive) | 0.0059 (inactive) | 8.74% (inactive) | 16.8% (inactive)
CCn1nc(CC(=O)Nc2nnc(CC(=O)N3CCCCC3)s2)c2ccccc2c1=O | 385 | 0.2% (inactive) | 2.9% (inactive) | 104 | -289% (inactive) | 95.9 | -0.437 (inactive) | -2.5e-05 (inactive) | 0.00348 (inactive) | 8.15% (inactive) | 25.2% (inactive)
Cn1c(=O)n(CCN2CCOCC2)c(=O)c2c1nc1n2CCN1c1ccccc1 | 362 | 14% (inactive) | 27.9% (inactive) | 98.5 | -33.7% (inactive) | 132 | -0.564 (inactive) | 2.6e-05 (inactive) | 0.00592 (inactive) | -6.67% (inactive) | 3.62% (inactive)
COc1ccc(-c2cc(C(F)(F)F)n3nc(C(=O)N4CCOCC4)nc3n2)cc1 | 620 | 11.1% (inactive) | -19.6% (inactive) | 103 | 41.9% (inactive) | 102 | -0.172 (inactive) | -5.6e-05 (inactive) | 0.00494 (inactive) | 10.8% (inactive) | 15.3% (inactive)
CCOC(=O)c1sc(N)c(C(=O)OCC)c1COC(=O)C1CC(=O)N(Cc2ccco2)C1 (stereo not drawn) | 780 | 2.9% (inactive) | -82.9% (inactive) | 104 | -33.4% (inactive) | 116 | -0.526 (inactive) | -4.5e-05 (inactive) | 0.00648 (inactive) | -20.6% (inactive) | -13.3% (inactive)
CCOC(=O)N1CCC(NC(=O)c2ccc3c(c2)sc2nc(-c4cccc(OC)c4)cn23)CC1 | 415 | 8% (inactive) | 8.8% (inactive) | 93.6 | -3.7% (inactive) | 108 | -0.485 (inactive) | -2.7e-05 (inactive) | 0.00825 (inactive) | -22.7% (inactive) | -70.4% (inactive)
COC(=O)CS(=O)(=O)c1nnc([C@H](Cc2ccccc2)NC(=O)OC(C)(C)C)o1 | 493 | -8% (inactive) | 22% (inactive) | 84.1 | 38.4% (inactive) | 89 | -0.486 (inactive) | -5.6e-05 (inactive) | 0.00353 (inactive) | 15.1% (inactive) | 33.7% (inactive)
O=S(=O)(c1ccccc1)N(Cc1nc(-c2ccccc2)no1)C1CCCCC1 | 446 | 2% (inactive) | 5.6% (inactive) | 76.3 | -57.4% (inactive) | 96.2 | -0.461 (inactive) | -1.2e-05 (inactive) | 0.00919 (inactive) | 16.6% (inactive) | 30.8% (inactive)
O=C(CN1C(=O)NC2(CCCCC2)C1=O)Nc1ccc(S(=O)(=O)N2CCOCC2)cc1 | 460 | 5.2% (inactive) | -2.3% (inactive) | 93.7 | 29.7% (inactive) | 96.2 | -0.49 (inactive) | -7.9e-06 (inactive) | 0.00589 (inactive) | 9.77% (inactive) | 34.3% (inactive)
CC(C)Cc1nnc(NC(=O)CCC(=O)N2CCOCC2)s1 | 597 | 8.1% (inactive) | -2% (inactive) | 106 | 17.3% (inactive) | 102 | -0.422 (inactive) | -3.6e-05 (inactive) | 0.00514 (inactive) | 12.2% (inactive) | 10.8% (inactive)
O=C(c1cnn2c(C(F)(F)F)cc(-c3ccco3)nc12)N1CCc2ccccc2C1 | 516 | 2% (inactive) | 22.2% (inactive) | 92.9 | -11.7% (inactive) | 67 | -0.327 (inactive) | 1.7e-05 (inactive) | 0.00417 (inactive) | -19% (inactive) | -13.6% (inactive)
C=CCN(CC=C)C(=O)c1ccncc1 | 267 | -14% (inactive) | 4.9% (inactive) | 53.2 | -86.3% (inactive) | 110 | -0.501 (inactive) | 1.1e-05 (inactive) | 0.00479 (inactive) | 4.76% (inactive) | 5.55% (inactive)
O=C(NC1CCCC1)C(c1cccs1)N(C(=O)c1ccno1)c1ccccc1 (stereo not drawn) | 648 | -3.2% (inactive) | -3.9% (inactive) | 101 | 38.6% (inactive) | 94.7 | -0.607 (inactive) | -4.3e-05 (inactive) | 0.00635 (inactive) | 3.89% (inactive) | 21.8% (inactive)
Cc1nn(-c2ccc(Cl)cc2)c2sc(C(=O)N3CCN(c4ccccn4)CC3)cc12 | 571 | -3.6% (inactive) | 1.7% (inactive) | 95.6 | 42.5% (inactive) | 108 | -0.612 (inactive) | -2.4e-05 (inactive) | 0.011 (active) | 9.58% (inactive) | -7.18% (inactive)
O=C(NCc1ccc2c(c1)OCO2)C1CCCN(S(=O)(=O)c2cccnc2)C1 (stereo not drawn) | 584 | 7.6% (inactive) | -1.4% (inactive) | 96.3 | -65.3% (inactive) | 119 | -0.575 (inactive) | -2.7e-05 (inactive) | 0.00636 (inactive) | 8.73% (inactive) | 23.4% (inactive)
CC(C)(C)c1ccc(C(=O)Nc2cnccn2)cc1 | 351 | 1.7% (inactive) | 7.6% (inactive) | 100 | 11.6% (inactive) | 108 | -0.379 (inactive) | -6.5e-05 (inactive) | 0.0039 (inactive) | -50.1% (inactive) | -138% (inactive)
Cc1ccc(SC(C)c2nc(-c3ccccc3)no2)cc1 (stereo not drawn) | 283 | -7.5% (inactive) | 8.1% (inactive) | 105 | 51.9% (active) | 42.1 | -0.416 (inactive) | -4.5e-05 (inactive) | 0.00449 (inactive) | -11.7% (inactive) | -42.5% (inactive)
CCOC(=O)c1sc2nc(SCC(=O)NCc3ccco3)n(Cc3ccccc3)c(=O)c2c1C | 395 | -1.1% (inactive) | 0.8% (inactive) | 89.7 | -22% (inactive) | 99.6 | -0.449 (inactive) | -2.2e-05 (inactive) | 0.00701 (inactive) | 5.1% (inactive) | 21.4% (inactive)
CCc1c(C)nc2ncnn2c1N1CCC(C(=O)NCc2cccc(OC)c2)CC1 | 716 | -5.5% (inactive) | -13.4% (inactive) | 66 | -34.8% (inactive) | 116 | -0.499 (inactive) | -4.5e-05 (inactive) | 0.00565 (inactive) | 5.24% (inactive) | 1.67% (inactive)
CC1CCCN(C(=O)c2cc(F)c(F)cc2Cl)C1 (stereo not drawn) | 888 | -1.3% (inactive) | 39.2% (inactive) | 88.6 | -25.2% (inactive) | 94 | -0.617 (inactive) | -3.8e-05 (inactive) | 0.00409 (inactive) | 2.92% (inactive) | 7.68% (inactive)
CCc1ccc(C=NC23CN4CN(CN(C4)C2)C3)s1 | 319 | -14.4% (inactive) | -5.7% (inactive) | 106 | -41.8% (inactive) | 122 | -0.438 (inactive) | 5.9e-05 (inactive) | 0.00606 (inactive) | -1.05% (inactive) | -0.158% (inactive)
Cc1cccc(C2c3c(n(C)c(=O)n(C)c3=O)N=C3c4ccccc4C(=O)C32)c1 (stereo not drawn) | 323 | -5.6% (inactive) | 6.9% (inactive) | 102 | -348% (inactive) | 113 | -0.383 (inactive) | 2.2e-05 (inactive) | 0.00343 (inactive) | 16% (inactive) | 3.75% (inactive)
COCCn1nnnc1C(c1cc2cc(OC)ccc2[nH]c1=O)N1CCC(Cc2ccccc2)CC1 (stereo not drawn) | 247 | -3.5% (inactive) | -2.5% (inactive) | 88.5 | -39.9% (inactive) | 117 | -0.359 (inactive) | 1.6e-05 (inactive) | 0.00322 (inactive) | 14.4% (inactive) | 30.6% (inactive)
Cc1cc(C(N)=O)c2cc(Br)ccc2n1 | 367 | 5.5% (inactive) | 0.7% (inactive) | 94.5 | -54% (inactive) | 120 | -0.436 (inactive) | -5.1e-05 (inactive) | 0.0072 (inactive) | 4.62% (inactive) | 32.5% (inactive)
COc1cccc2cc(C(=O)C3=C(O)C(=O)N(CCCN4CCOCC4)C3c3ccncc3)oc12 (stereo not drawn) | 463 | 0.9% (inactive) | -8.5% (inactive) | 103 | -14.9% (inactive) | 120 | -0.478 (inactive) | -7.1e-05 (inactive) | 0.00372 (inactive) | -11.8% (inactive) | 10.6% (inactive)
CN(C(=O)c1ccccn1)c1nnc(-c2cccnc2)s1 | 622 | -8.7% (inactive) | 11.2% (inactive) | 93.2 | -52.7% (inactive) | 106 | -0.489 (inactive) | -5.1e-05 (inactive) | 0.0044 (inactive) | 0.693% (inactive) | -16.2% (inactive)
